HEK293 tox – Cytotoxic Profiling in HEK 293 Cell Line of Diverse Libraries Using Quantitative High-Throughput Screening; Potency, µM (titrated, usually from 115 µM), inactives show top-dose activity change, negative = cytotoxicity, hits mostly inhibitors; HEK 293 viability, ATP luminescence (CellTiter-Glo), 48-72 h; AID 1345083, 2018; hit rate 6.6% among 94,000; note: % is set by controls: 0 for no effect and ±100 for the full control effect; nearly all actives have a fitted effect of over 60% in size
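CellTiter-Glo luminescence (cellular ATP) was read after 48 or 72 hr of compound exposure at 37 degree Celsius. Cells were HEK 293 plated at 250 cells/well.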
NPR1 antag – Natriuretic polypeptide receptor (hNpr1) antagonism - Primary qHTS | Potency, µM (doses to about 46.3 µM), for the others: top-dose activity change, negative = inhibition, actives largely listed as inhibitors | hit rate 1.6% among 76,000 | Atrial natriuretic peptide receptor 1 (Homo sapiens), P16066 | HEK293 hNpr1 GloSensor cGMP, ANP-stimulated luminescence; calls by dose curve; note: % is set by controls: 0 for no effect and ±100 for the full control effect; nearly all actives have a fitted effect of over 60% in size
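HEK293 cells stably expressing human Npr1 and cGMP GloSensor pGS-40F, loaded 2 h with 2% GloSensor reagent, given compound 30 min at room temperature. Luminescence read before and 20 min after 0.1 nM hNppA.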
NIH3T3 tox – Cytotoxic Profiling in NIH 3T3 Cell Line of Diverse Libraries Using Quantitative High-Throughput Screening | NIH 3T3 viability, CellTiter-Glo ATP luminescence, 48-72 h | Potency, µM (series often up to 96.7 µM), for inactives: at the top dose activity change, negative = cytotoxicity, usual class: inhibitors | hit rate 4.3% among 94,000 | AID 1345082, 2018; note: % is set by controls: 0 for no effect and ±100 for the full control effect; nearly all actives have a fitted effect of over 55% in size
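Viability of NIH 3T3 cells after 48 or 72 hr compound treatment at 37 °C was assessed by CellTiter-Glo, with luminescence imaged following a 10 min room-temperature step.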
GPT2 inh – Primary qHTS assay for inhibitors of Glutamate pyruvate transaminase 2 (GPT2) | hit rate 0.25% among 100,000 | AID 1671188, 2021 | Recombinant GPT2, coupled pyruvate oxidase/HRP Amplex Red fluorescence | Potency, µM (series often up to 57.7 µM), without a hit: at the top dose activity change, negative = inhibition, hits mostly inhibitors; note: % is set by controls: 0 for no effect and ±100 for the full control effect; nearly all actives have a fitted effect of over 60% in size
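Inhibition is scored from Amplex Red fluorescence generated when pyruvate oxidase and HRP act on pyruvate released by GPT2. Reactions contain 10ng/uL enzyme, 250uM a-KG and 2mM L-alanine and run 30 min at room temperature.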
FLuc inh-1 – Firefly luciferase inhibition profiling of diverse chemical library using quantitative high-throughput screening; hit rate 2.5% among 76,000; purified P. pyralis luciferase, luminescence, biochemical; Luciferin 4-monooxygenase (Photinus pyralis), P08659; Potency, µM (highest dose often 115 µM), usual class: inhibitors; AID 1347043, 2019; note: % is set by controls: 0 for no effect and ±100 for the full control effect; nearly all actives have a fitted effect of over 65% in size
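Inhibitors were tested against purified firefly luciferase in a biochemical, low-substrate format (both substrates at 10uM) and luminescence measured with a CCD imager.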
FLuc SDR no ATP – Firefly luciferase (FLuc-C-HiBiT) SDR gain of signal screen - without ATP; shares compounds with FLuc inh-1; AID 1963318, 2024; hit rate 7.8% among 1,300; Purified FLuc-C-HiBiT, Nano-Glo HiBiT luminescence, no ATP; Potency, µM (doses to about 32.7 µM), without a hit: at the highest dose activation (signal gain), usual class: activators; note: nearly all actives have a fitted effect of over 55% in size
FLuc SDR ATP – Firefly luciferase (FLuc-C-HiBiT) SDR gain of signal screen - plus ATP; shares compounds with FLuc inh-1; purified FLuc-C-HiBiT + ATP, HiBiT complementation luminescence; Potency, µM (series often up to 32.7 µM), for the others: at the highest dose activation (gain of signal), hits mostly activators; hit rate 8.7% among 1,300; AID 1963319, 2024;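 note: signal reports ligand binding via conformational change of the enzyme rather than luciferase catalysis; % of control where 0% means no effect; nearly all actives have a fitted effect of over 55% in size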
FLuc inh-2 – Firefly luciferase (FLuc-C-HiBiT) enzymatic inhibition screen - Functional assay; purified FLuc-C-HiBiT enzyme, luciferin luminescence; hit rate 42% among 1,300; Potency, µM (titrated, usually from 32.7 µM), for the others: at the highest dose activity change, negative = inhibition, usual class: inhibitors; shares compounds with FLuc inh-1; note: % is set by controls: 0 for no effect and ±100 for the full control effect; nearly all actives have a fitted effect of over 70% in size
Numbers without * were called inactive; i = inactive; ? = inconclusive; nt = no result given; [ ] = another dose, or the depositor's remark. Hits are enriched below; roughly 10% of the tested compounds scored in any of these assays. Unless noted, calls come from the whole dose curve; as a rule, active = well fitted curve in the direction sought with a large enough effect; inconclusive = small, poorly fitted or top-dose-only effect, or another doubt; inactive = no such curve, though single readings can be large; an effect the other way counts as inactive or inconclusive. Potency is the fitted concentration of half-maximal effect.

SMILES	HEK293 tox	NPR1 antag	NIH3T3 tox	GPT2 inh	FLuc inh-1	FLuc SDR no ATP	FLuc SDR ATP	FLuc inh-2
COC(=O)CNC(=O)N1CC[C@@H]2COC(=O)N(Cc3ccccc3)[C@@H]2C1	0%	nt	-12%	i	nt	nt	nt	nt
O=C1Nc2ccc(-c3ccsc3)cc2C(=O)N2C[C@@H](NS(=O)(=O)c3ccc(F)cc3)C[C@@H]12	-15%	4%	-23%	-3%	i	nt	nt	nt
OC1CCCN(c2ccc(-c3nc(-c4cccc(C(F)(F)F)c4)no3)cn2)C1 (stereo not drawn)	?	10µM*	?	?	1.6µM*	15%	13%	?
O=C(c1n[nH]c2ccccc12)N1CCc2c(nc3cc(-c4ccccc4Cl)[nH]n3c2=O)C1	-3%	1%	5%	i	i	nt	nt	nt
CCS(=O)(=O)c1cccc(C(=O)Nc2ccc(-c3nc4ccccc4s3)c(O)c2)c1	nt	nt	nt	nt	nt	4%	4%	?
O=C1CCC2(C(=O)NCCc3ccccc3)CCCC=C2N1c1ccccc1 (stereo not drawn)	?	-23%	-14%	i	3.2µM*	11%	20%	?
Cc1cnc(-c2ccccc2)n1CC1CCCN(Cc2ccc(C#N)cc2)C1 (stereo not drawn)	?	nt	?	-9%	nt	nt	nt	nt
CN(Cc1ccco1)C(=O)c1cccc2c1CCN2C(=O)Nc1ccccc1	?	10µM*	?	2%	1.3µM*	?	0.28µM*	0.2µM*
Cc1ccc(-n2ncc3c(N4CCCCCC4)ncnc32)cc1	nt	nt	nt	nt	nt	1.8µM*	0.88µM*	0.2µM*
COc1ccccc1OCc1nc2ccccc2n1Cc1ccccc1	nt	nt	nt	nt	nt	15%	9%	?
CN(C)c1cccc(C(=O)NC2CCN(c3cc(-c4ccc(Cl)cc4)[nH]n3)C2)c1 (stereo not drawn)	?	-29%	?	-31%	13µM*	10%	?	?
OC1CCN(c2ncnc3c2cnn3-c2ccccc2)CC1	nt	nt	nt	nt	nt	25%	?	?
O=C(Nc1nccs1)c1ccc2c(c1)OCCN(c1ccccc1)C2	-26%[172 µM]	-18%[70.6 µM]	?	-18%[88.5 µM]	?	nt	nt	nt
CC(C)CNC(=O)c1cc(-c2cc(Cl)cc(Cl)c2)c2nncn2n1	i	nt	-28%	-6%	nt	nt	nt	nt
COc1ccccc1C(=O)Nc1onc2c1CCCC2	nt	nt	nt	nt	nt	14%	?	9.9µM*
CCOc1ccc(NC(=O)c2ccc3c(c2)N(C)C2CCCCCN2C3=O)cc1 (stereo not drawn)	?	-3%	?	i	?	nt	nt	nt
OC[C@@H]1O[C@H](CN(Cc2cccc(Cl)c2)Cc2cccc(Cl)c2)[C@H](N2CCN(c3ccccn3)CC2)[C@@H]1O	?	4%	?	-17%	i	nt	nt	nt
C[C@@H]1CN(c2cnc3ccccc3n2)CC[C@@]1(O)C1CCC1	?	?	?	-4%	4µM*	22%	17%	?
O=C(C1CC1)N1CCCN(c2ccc3nnc(C4CC4)n3n2)CC1	-27%[172 µM]	nt	-23%[138 µM]	nt	nt	nt	nt	nt
CN1CCN(C(=O)[C@@H]2CCC[C@@H](NCc3cccc4c3OCO4)CN(C)C(=O)C2)CC1	i	1%[70.6 µM]	-4%[138 µM]	i	i	nt	nt	nt
